High-throughput results from PubChem.
DAX1 StAR inh – inhibitors of DAX1 repression of SF-1 activated StAR promoter; HEK293T StAR-luciferase reporter, SF-1/DAX-1 repression relief; inhibition, % at 6.8 µM; hit rate 1.1% among 370,000;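 active = inhibition above the mean over all tested compounds plus 3 SD, cut at about 3.6% in these data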;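 note: higher inhibition means more luminescence from relief of DAX-1 repression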
Wnt bcat act – Wnt/beta-catenin pathway activation | hit rate 1.2% among 300,000 | Wnt/beta-catenin reporter cell assay, activator, plate reader | activation, % at 9.35 µM | AID 743398; in the data active = activation above about 30%, passing the limit was not always enough; inconclusive = no clear call, values can overlap the other calls
hcDAF12 agonist – activators of H. contortus DAF-12 nuclear receptor. HEK293 hcDAF-12 lit1-tk-luc reporter, luminescence; 0% DMSO, 100% Δ7-dafachronic acid. activation, % at 6.8 µM. hit rate 1.4% among 370,000. AID 652067;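 active = activation above the mean of all tested compounds plus 3 SD, cut at about 5.5% in these data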
hgDAF12 agonist – agonists of H. glycines DAF-12 nuclear receptor. hit rate 1.8% among 370,000. activation, % at 6.8 µM. HEK293 GAL4-hgDAF12 UAS-luciferase reporter, agonist luminescence; normalized to butyrate control. AID 687014;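 active = activation above a cutoff set at the mean of all screened compounds plus 3 SD, cut at about 10% in these data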
esBAF inh – blocks esBAF chromatin remodeling in mouse ES cells; Bmi1-luciferase knock-in reporter, 24 h; 100% = twice the neutral-well signal; reporter increase, % at 12.5 µM; hit rate 2% among 350,000; AID 602393; in the data active = activation above about 40%; inconclusive = no clear call, values can overlap the other calls;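 note: a rise in the Bmi1 reporter signal indicates esBAF inhibition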
ssDAF-12 act – activators of S. stercoralis DAF-12 nuclear receptor; HEK293 ssDAF-12/GRIP1 lit1-tk-luc reporter, luminescence; % of 3 µM dafachronic acid response; activation, % at 6.8 µM; hit rate 1% among 370,000;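 active = activation above the mean over all tested compounds plus 3 SD, cut at about 0.9% in these data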
Hits are given with their value; 0 = inactive; ? = inconclusive; - = no result shown. Only some compounds are listed: those with a hit (about 4.2% of all), similar ones and a draw of the others.

SMILES	DAX1 StAR inh	Wnt bcat act	hcDAF12 agonist	hgDAF12 agonist	esBAF inh	ssDAF-12 act
COC(=O)C[C@H]1CC[C@H](NS(=O)(=O)c2ccc(OC)cc2)[C@@H](CO)O1	-	-	-	-	0	-
CN(CC(=O)Nc1ccc(F)cc1)C(=O)COC(=O)CN1C(=O)NC2(CCCC2)C1=O	0	0	5.8	0	-	0
CC(NC(=O)Cn1cccc1)c1ccccc1 (configuration not stated)	4.0	0	0	0	0	0
Cc1ccc(C(=O)CC(=O)c2ccccc2C)c(O)c1	0	0	0	0	62.2	0
CCCC#Cc1ccc2c(c1)O[C@H](CN(C)C(=O)c1ccccc1)[C@H](C)CN([C@H](C)CO)S2(=O)=O	-	-	-	-	0	-
CCS(=O)(=O)Nc1ccc2c(c1)C(=O)N(C)C[C@H](OC)[C@H](C)CN(C(=O)C1CC1)[C@H](C)CO2	-	-	-	-	0	-
C[C@@H]1CN([C@@H](C)CO)S(=O)(=O)c2ccc(C#C[C@@H](C)O)cc2O[C@@H]1CN(C)C(=O)Nc1ccccc1	-	-	-	-	0	-
CN1C(=O)c2cc(NS(=O)(=O)c3ccc(Cl)cc3)ccc2OC[C@H]2O[C@H](CC(=O)O)CC[C@H]21	-	-	-	-	0	-
COc1ccccc1CC(=O)O/N=C(\N)c1ccccn1	0	0	0	0	-	0
COC(=O)c1ccccc1NC(=S)NC(C)=O	0	0	0	0	-	0
CC(C)CC#Cc1cnc2c(c1)C(=O)N([C@@H](C)CO)C[C@@H](C)[C@H](CN(C)C(=O)Nc1ccccc1F)O2	-	-	-	-	0	-
CNC(=O)C[C@H]1CC[C@@H]2[C@@H](COc3ccc(NC(=O)C4CCCCC4)cc3C(=O)N2C)O1	-	-	-	-	0	-
CNC[C@H]1Oc2cc(C#CC3(O)CCCC3)ccc2S(=O)(=O)N([C@@H](C)CO)C[C@H]1C	-	-	-	-	0	-
O=C(NCc1nnc(SCC(=O)N2CCCCC2)o1)c1c(F)cccc1F	0	0	0	0	0	0
Cc1ccc2c(CN3CCC(C)CC3)cc(=O)oc2c1	0	-	0	11	59	0
COc1ccc(CN(C)C[C@H]2Oc3ccc(NS(=O)(=O)c4cn(C)cn4)cc3C(=O)N([C@@H](C)CO)C[C@@H]2C)cc1	-	-	-	-	0	-
COc1ccc(-c2c(C)nn(-c3ccccc3)c2N)cc1	0	0	0	0	63	0
Cc1ccc(F)cc1NC(=O)c1ccc(OCC2CCCO2)cc1 (configuration not stated)	0	0	0	0	47	0
Cc1noc(NS(=O)(=O)c2ccc(N/C=C\C(=O)c3ccc4c(c3)OCO4)cc2)c1C	0	-	0	0	0	0
CC(=O)c1c(C)[nH]c(C(=O)Nc2cccnc2)c1C	0	0	0	0	0	0
CN(C)c1ccc(/C=N/c2cc(-c3ccccc3)nn2-c2ccccc2)cc1	0	0	0	0	62	0
COCC(=O)Nc1ccc2c(c1)C(=O)N(C)[C@@H]1CC[C@@H](CC(=O)NCCc3ccncc3)O[C@H]1CO2	-	-	-	-	0	-
C[C@@H]1CN([C@H](C)CO)C(=O)c2cc(NC(=O)Nc3ccc4c(c3)OCO4)ccc2O[C@@H](C)CCCCO[C@@H]1CN(C)Cc1ccc(C(=O)O)cc1	-	-	-	-	0	-
Cc1cccc(N(CC(=O)Nc2ccc(F)cc2)S(C)(=O)=O)c1	0	0	0	0	0	0
O=C(Nc1ccccc1Br)c1ccc(N2CCCC2=O)cc1	0	37	0	0	55	0
SMILES	DAX1 StAR inh	Wnt bcat act	hcDAF12 agonist	hgDAF12 agonist	esBAF inh	ssDAF-12 act
COc1ccc2c(c1)Cc1sc(NC(=O)c3cccnc3)nc1-2	0	0	0	0	-	0
C[C@@H]1CN([C@@H](C)CO)S(=O)(=O)c2ccc(C3=CCCCC3)cc2O[C@@H]1CN(C)S(=O)(=O)c1ccc(F)cc1	-	-	-	-	0	-
COc1ccc(NC(=S)N2CCC(c3ccccc3)C2)cc1 (configuration not stated)	0	?	0	12	?	0
CNC[C@H]1OCCCC[C@H](C)Oc2ccc(NC(=O)NC3CCCCC3)cc2C(=O)N([C@H](C)CO)C[C@H]1C	-	-	-	-	0	-
COc1cccc(C(=O)Nc2ccc3c(c2)OC[C@@H](C)N(CCc2ccccc2)C[C@@H](C)[C@H](OC)CN(C)C3=O)c1	-	-	-	-	64.0	-
COc1ccccc1C(=O)Nc1ccc(N2CCN(C(C)=O)CC2)cc1	0	0	0	0	-	0
CN(C)c1ccc(C(=O)Nc2cccc(S(=O)(=O)N3CCCC3)c2)cc1	0	0	0	0	62	0
COC(=O)[C@H]1[C@H](CO)[C@H]2Cn3c(ccc(C4=CCCCC4)c3=O)[C@H]2N1CCC(F)(F)F	-	-	-	-	0	-
C[C@@H]1CN([C@@H](C)CO)C(=O)c2cc(C#CC3(O)CCCC3)cnc2O[C@@H]1CN(C)C(=O)C1CCC1	-	-	-	-	0	-
CC(C)CC#Cc1ccc2c(c1)O[C@@H](CN(C)C(=O)Cc1ccccn1)[C@@H](C)CN([C@@H](C)CO)S2(=O)=O	-	-	-	-	0	-
COC(=O)C1CCN(C(=O)C2CCC(=O)N(CCc3cccc(F)c3)C2)CC1 (configuration not stated)	0	0	0	0	52.6	0
CCOc1ccc(N(C(C)C(=O)N2CCCCCC2)S(C)(=O)=O)cc1 (configuration not stated)	0	0	0	0	0	1.5
Cc1ccc(NC(=O)COC(=O)c2ccco2)cc1	0	0	0	0	-	0
CCOC(=O)C1=NOC2(C1)C(=O)Nc1c(Cl)cccc12 (configuration not stated)	0	0	5.7	0	-	0
Cc1ccc(-c2nc3ccccc3o2)cc1NC(=O)c1ccc2c(c1)OCO2	3.6	-	0	11	-	2.0
Cc1ccc(NC(=O)c2ccc(OCC3CCCO3)cc2)cc1Cl (configuration not stated)	0	42	0	0	78	0
Cn1c(=O)c2c(nc(Oc3ccc(-c4ccccc4)cc3)n2C)n(C)c1=O	0	0	0	0	48	0
Cc1nnc(NC(=O)c2ccc(N3CCCC3=O)cc2)s1	0	0	0	0	?	0
C/C(=N\Nc1ncnc2sc(C)c(C)c12)c1ccccn1	0	0	0	0	0	0
CN1[C@@H]2c3ccc(-c4ccccc4)c(=O)n3C[C@H]1[C@H](CO)[C@H]2C(=O)NCCc1ccccc1	-	-	-	-	0	-
O=C(COC(=O)c1ccccc1)c1ccc(Br)cc1	0	0	0	0	61.0	0
FC(F)(F)c1ccc(Oc2ccc(Cl)cc2Br)nc1	0	0	0	0	-	25
CCN1CCN(c2ccc(S(=O)(=O)N3CCOCC3)cc2NC(=O)c2cccc([N+](=O)[O-])c2)CC1	0	0	0	0	-	1.1
C[C@@H]1CN([C@H](C)CO)C(=O)c2cc(NS(=O)(=O)c3cn(C)cn3)ccc2O[C@@H]1CN(C)Cc1ccc(C(F)(F)F)cc1	-	-	-	-	0	-
CN(CCOc1ccc(-c2ccn(S(=O)(=O)c3ccc(Cl)cc3)n2)cc1)c1ccccn1	0	0	0	0	0	0
CCOc1ccc(/C=N/NC(=O)Cn2ccnc2C)cc1	0	51.3	0	0	0	0
C[C@H](CO)N1C[C@H](C)[C@H](CN(C)S(C)(=O)=O)Oc2ccc(NC(=O)CCN3CCOCC3)cc2CC1=O	-	-	-	-	0	-
CCC(=O)NC[C@@H]1[C@H](c2ccc(C3=CCCC3)cc2)[C@H](CO)N1C(=O)C1CC1	-	-	-	-	0	-
